The values below come from PMC10668032, “Altered binding affinity of SIX1-Q177R correlates with enhanced WNT5A and WNT pathway effector expression in Wilms tumor”.

In all, about 33,000 sequences were measured (“e-score”: median about -0.05, highest 2% from about 0.38 on). This excerpt belongs to a sample that is enriched for the highest values.

For this experiment, the target named is T1, SIX1-Q177R homeodomain (human, UniProt Q15475 108-198, Q177R).
T1 sequence: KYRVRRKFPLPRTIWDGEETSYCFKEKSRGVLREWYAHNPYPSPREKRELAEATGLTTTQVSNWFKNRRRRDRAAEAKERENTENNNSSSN
In words: universal protein binding microarray; Universal all-10-mer PBM (8x60K, AMADID 030236), 300 nM GST-tagged protein, Alexa Fluor 488 anti-GST; buffer, salt, pH and temperature not stated (as in Berger); high values mean tight binding. As to conditions: protein: ivt; tags: N-terminal GST; dsDNA, one strand shown. The essentials: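 GST-tagged homeodomains were made by in vitro transcription/translation and quantified by anti-GST western blot against a recombinant GST standard curve. They were applied in duplicate at 300 nM final concentration to universal 'all 10-mer' protein binding microarrays (8×60K format). Binding was quantified as 8-mer E-scores with the Universal PBM Analysis Suite.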
Regarding ACGCACGA, the binding signal amounted to 0.277 ± 0.005 E-score.
The result for AGTGTCCG reads 0.365 ± 0.00508 E-score; that for GGTTTAAC, 0.1932 ± 0.000396 E-score; that for GGAGTCAC, 0.3325 ± 0.00242 E-score.
The figure for AATAGACA is 0.187 ± 0.00716 E-score; for CCTCCTAA it is 0.197 ± 0.00216 E-score; for AGTGTATG it is 0.36 ± 0.013 E-score.
With CGGGGTTA, the binding signal amounted to 0.22 ± 0.0181 E-score.
The figure for GAGTGTAA is 0.42 ± 0.0292 E-score; for CACTACGC it is 0.166 ± 0.0306 E-score; for GTTGGGGA it is 0.218 ± 0.00618 E-score.
The result for GGGTACAC reads 0.443 ± 0.0111 E-score; that for CGAGTACA, 0.28 ± 0.0111 E-score; that for AGCGTGTG, 0.281 ± 0.00182 E-score.
The figure for GGTGTAGA is 0.4728 ± 0.00114 E-score; for CCGGGATC it is 0.164 ± 0.0362 E-score.
As to CTTTCACA, the binding signal is 0.24 ± 0.00834 E-score.
The result for ACACGCGA reads 0.369 ± 0.00701 E-score; that for GTGTCTAA, 0.394 ± 0.0134 E-score.
The figure for ATGACACG is 0.4485 ± 0.00163 E-score.
The figure for GTGTACGA is 0.43943 ± 0.000382 E-score.
For GGTGTTCA, the binding signal came out at 0.4614 ± 0.000559 E-score.
With GCGTGATA, the binding signal turned out to be 0.173 ± 0.0569 E-score.
As to TGTATCAA, the binding signal was determined as 0.158 ± 0.0316 E-score.
The result for ACACGTAG reads 0.325 ± 0.012 E-score; that for CCACCCCG, 0.246 ± 0.0156 E-score; that for CGTGTGAC, 0.304 ± 0.0135 E-score.
The result for CACCGCAG reads 0.241 ± 0.0286 E-score.
The figure for AGTGATCC is 0.184 ± 0.018 E-score; for CACGGGAG it is 0.17 ± 0.0204 E-score.
As for CCGCACAC, the binding signal was 0.303 ± 0.0285 E-score.
The result for GGGTACCC reads 0.234 ± 0.00584 E-score; that for CCCCCAAC, 0.17 ± 0.0237 E-score.
Consider ACCTCGTG, for which the binding signal turned out to be 0.208 ± 0.00536 E-score.
For GTCCAACA, the binding signal was determined as 0.216 ± 0.00357 E-score.
The figure for CGCAACAC is 0.366 ± 0.00704 E-score; for ATGGAGAC it is 0.174 ± 0.0638 E-score; for CCCCCTGA it is 0.277 ± 0.0278 E-score.
The result for AACACTAG reads 0.357 ± 0.0233 E-score; that for CACGACTC, 0.304 ± 0.00378 E-score.
The result for ATGCACAC reads 0.289 ± 0.00704 E-score; that for CAGTGTCC, 0.374 ± 0.0168 E-score; that for GCACACCC, 0.396 ± 0.0314 E-score.
Take CTGACGCC: the binding signal stood at 0.185 ± 0.012 E-score.
The figure for CACGCGAC is 0.26 ± 0.00798 E-score; for GGGGGATA it is 0.2 ± 0.0198 E-score; for ATAGGTGC it is 0.193 ± 0.00788 E-score.
The result for GGTATACC reads 0.303 ± 0.0126 E-score.
On to CCCTAACA, for which the binding signal was determined as 0.181 ± 0.028 E-score.
The figure for AGACACGA is 0.369 ± 0.0153 E-score.
Regarding GCATAAAC, the binding signal was determined as 0.184 ± 0.0176 E-score.
In the case of ACCACTAC, the binding signal was 0.178 ± 0.00318 E-score.
The result for AAGTAGTG reads 0.27 ± 0.0294 E-score.
The result for ACGATCCG reads 0.232 ± 0.0258 E-score; that for ACACCTCC, 0.4719 ± 0.000629 E-score.
The result for CCTTGACA reads 0.253 ± 0.00743 E-score; that for AATACCCC, 0.185 ± 0.00616 E-score; that for GAGTATCC, 0.199 ± 0.0139 E-score.
In the case of ATAAACCC, the binding signal was found to be 0.16 ± 0.0287 E-score.
The result for GCACTACA reads 0.171 ± 0.00501 E-score.
In the case of GACCCGGA, the binding signal stood at 0.184 ± 0.0271 E-score.
GCCTACAC: the binding signal stood at 0.442 ± 0.0046 E-score.
The figure for TGTCCTAA is 0.241 ± 0.0454 E-score.
As for ACTCCGCT, the binding signal turned out to be 0.185 ± 0.0321 E-score.
The figure for ATGGGATC is 0.185 ± 0.00496 E-score; for GGATACTA it is 0.152 ± 0.0189 E-score.
The figure for GGTGTGGA is 0.369 ± 0.0214 E-score; for AACACACC it is 0.395 ± 0.0142 E-score.
The result for GAGGTGCA reads 0.192 ± 0.0287 E-score; that for GAGTGTGC, 0.184 ± 0.00494 E-score; that for AGCTACAC, 0.435 ± 0.00848 E-score.
Turning to GTCGGATA, the binding signal amounted to 0.292 ± 0.00296 E-score.
The result for AAGGTGTG reads 0.369 ± 0.0137 E-score; that for GCGTGTTA, 0.387 ± 0.0267 E-score; that for ACGTGTCA, 0.4123 ± 0.00349 E-score.
The result for CACTCTCC reads 0.192 ± 0.0425 E-score.
The result for ACCCCTTC reads 0.2425 ± 0.00198 E-score.
CCTGACGC: the binding signal came out at 0.161 ± 0.00552 E-score.
The result for GAACCCAC reads 0.19 ± 0.0124 E-score; that for ATTCCGTG, 0.2 ± 0.0598 E-score.
The result for GGTGATAC reads 0.313 ± 0.00834 E-score.
The figure for ATCGACTC is 0.201 ± 0.019 E-score; for AGGGAGTG it is 0.163 ± 0.00586 E-score.
For the sequence CACTAATG, the binding signal amounted to 0.164 ± 0.0232 E-score.
Take CCCGCCCG: the binding signal amounted to 0.233 ± 0.0272 E-score.
The result for GGGTGTGA reads 0.429 ± 0.0152 E-score.
